Of roughly 7,900 targets only a part is listed; those with a hit were picked by preference. About 0.6% of all pairs of compound and target were hits.
compound: c1cn2cc(-c3ccc4cn[nH]c4c3)nc(Nc3ccc(N4CCOCC4)cc3)c2n1 [entospletinib]; assay: log2 fold change, soluble protein after heating vs DMSO (PISA); higher = thermal stabilisation; K562 cells, 10 uM, 30 min; active = over 0.2 and 3.5 SD of the protein, either way, in both replicates (recomputed)
Outline: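 K562 cells at 2×10^6 cells/mL were treated with 10 μM compound for 30 min. Aliquots were heated for 3 min across 48°C-58°C, pooled, and extracted in PBS with 0.5% NP-40 at 4°C; soluble protein was the supernatant after 21,000xg for 90 min. Soluble protein was quantified by TMTpro 16plex LC-MS/MS with channel sums equalised, and reported as log2 fold change in thermal stability against DMSO controls, with values from duplicates.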

Sequence of UniProt O43847 (O43847 whole entry, looked up): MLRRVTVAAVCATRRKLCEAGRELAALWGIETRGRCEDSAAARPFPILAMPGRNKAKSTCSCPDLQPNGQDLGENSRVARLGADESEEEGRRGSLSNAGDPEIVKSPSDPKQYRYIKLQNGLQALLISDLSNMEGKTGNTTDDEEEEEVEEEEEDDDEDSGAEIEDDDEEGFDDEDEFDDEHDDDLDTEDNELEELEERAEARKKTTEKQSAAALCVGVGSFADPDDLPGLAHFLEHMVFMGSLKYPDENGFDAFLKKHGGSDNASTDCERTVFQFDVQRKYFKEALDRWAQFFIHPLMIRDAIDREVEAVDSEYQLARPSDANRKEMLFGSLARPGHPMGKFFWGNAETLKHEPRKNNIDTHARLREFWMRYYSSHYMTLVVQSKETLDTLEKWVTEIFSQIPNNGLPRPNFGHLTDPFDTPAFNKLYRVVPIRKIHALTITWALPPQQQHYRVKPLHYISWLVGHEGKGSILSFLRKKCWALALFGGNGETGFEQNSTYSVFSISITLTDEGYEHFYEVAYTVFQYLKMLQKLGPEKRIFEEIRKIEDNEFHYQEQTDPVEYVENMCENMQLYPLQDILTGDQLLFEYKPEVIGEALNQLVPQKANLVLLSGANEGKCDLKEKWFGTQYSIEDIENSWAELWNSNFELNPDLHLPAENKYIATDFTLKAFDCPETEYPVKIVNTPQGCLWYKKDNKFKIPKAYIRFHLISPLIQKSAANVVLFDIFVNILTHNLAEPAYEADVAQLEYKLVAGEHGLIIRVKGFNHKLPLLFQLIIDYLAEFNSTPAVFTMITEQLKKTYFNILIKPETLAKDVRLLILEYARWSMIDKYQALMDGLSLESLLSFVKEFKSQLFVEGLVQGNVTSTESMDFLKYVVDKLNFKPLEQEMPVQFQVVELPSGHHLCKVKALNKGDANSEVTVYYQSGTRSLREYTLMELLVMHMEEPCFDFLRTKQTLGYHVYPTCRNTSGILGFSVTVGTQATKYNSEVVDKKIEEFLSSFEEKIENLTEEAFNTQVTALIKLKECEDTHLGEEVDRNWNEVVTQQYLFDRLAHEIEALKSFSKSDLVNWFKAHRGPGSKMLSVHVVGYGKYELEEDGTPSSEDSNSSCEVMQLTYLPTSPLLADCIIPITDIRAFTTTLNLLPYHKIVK
Sequence of UniProt Q9BS92 (Q9BS92 whole entry, looked up): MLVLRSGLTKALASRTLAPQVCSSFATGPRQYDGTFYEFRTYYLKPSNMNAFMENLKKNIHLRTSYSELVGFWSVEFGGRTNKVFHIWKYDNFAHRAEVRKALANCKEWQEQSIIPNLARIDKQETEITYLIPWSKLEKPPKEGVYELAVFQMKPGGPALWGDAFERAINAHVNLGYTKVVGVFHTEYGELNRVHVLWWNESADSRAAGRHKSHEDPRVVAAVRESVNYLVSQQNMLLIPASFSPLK
Sequence of UniProt O15460 (O15460 whole entry, looked up): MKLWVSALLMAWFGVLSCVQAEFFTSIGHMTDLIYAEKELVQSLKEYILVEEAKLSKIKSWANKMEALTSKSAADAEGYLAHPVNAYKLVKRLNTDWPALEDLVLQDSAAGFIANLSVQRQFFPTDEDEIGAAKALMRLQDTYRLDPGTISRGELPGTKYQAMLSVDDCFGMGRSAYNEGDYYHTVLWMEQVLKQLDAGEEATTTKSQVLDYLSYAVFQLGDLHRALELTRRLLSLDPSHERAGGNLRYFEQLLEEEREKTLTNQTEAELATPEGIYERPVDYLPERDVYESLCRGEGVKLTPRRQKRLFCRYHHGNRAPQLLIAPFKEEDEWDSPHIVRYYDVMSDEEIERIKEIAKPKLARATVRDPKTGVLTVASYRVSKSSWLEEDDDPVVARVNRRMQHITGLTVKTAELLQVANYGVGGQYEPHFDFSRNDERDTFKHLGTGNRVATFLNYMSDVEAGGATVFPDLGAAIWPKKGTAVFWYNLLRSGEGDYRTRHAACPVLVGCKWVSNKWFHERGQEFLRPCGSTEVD
Sequence of UniProt O75376 (O75376 whole entry, looked up): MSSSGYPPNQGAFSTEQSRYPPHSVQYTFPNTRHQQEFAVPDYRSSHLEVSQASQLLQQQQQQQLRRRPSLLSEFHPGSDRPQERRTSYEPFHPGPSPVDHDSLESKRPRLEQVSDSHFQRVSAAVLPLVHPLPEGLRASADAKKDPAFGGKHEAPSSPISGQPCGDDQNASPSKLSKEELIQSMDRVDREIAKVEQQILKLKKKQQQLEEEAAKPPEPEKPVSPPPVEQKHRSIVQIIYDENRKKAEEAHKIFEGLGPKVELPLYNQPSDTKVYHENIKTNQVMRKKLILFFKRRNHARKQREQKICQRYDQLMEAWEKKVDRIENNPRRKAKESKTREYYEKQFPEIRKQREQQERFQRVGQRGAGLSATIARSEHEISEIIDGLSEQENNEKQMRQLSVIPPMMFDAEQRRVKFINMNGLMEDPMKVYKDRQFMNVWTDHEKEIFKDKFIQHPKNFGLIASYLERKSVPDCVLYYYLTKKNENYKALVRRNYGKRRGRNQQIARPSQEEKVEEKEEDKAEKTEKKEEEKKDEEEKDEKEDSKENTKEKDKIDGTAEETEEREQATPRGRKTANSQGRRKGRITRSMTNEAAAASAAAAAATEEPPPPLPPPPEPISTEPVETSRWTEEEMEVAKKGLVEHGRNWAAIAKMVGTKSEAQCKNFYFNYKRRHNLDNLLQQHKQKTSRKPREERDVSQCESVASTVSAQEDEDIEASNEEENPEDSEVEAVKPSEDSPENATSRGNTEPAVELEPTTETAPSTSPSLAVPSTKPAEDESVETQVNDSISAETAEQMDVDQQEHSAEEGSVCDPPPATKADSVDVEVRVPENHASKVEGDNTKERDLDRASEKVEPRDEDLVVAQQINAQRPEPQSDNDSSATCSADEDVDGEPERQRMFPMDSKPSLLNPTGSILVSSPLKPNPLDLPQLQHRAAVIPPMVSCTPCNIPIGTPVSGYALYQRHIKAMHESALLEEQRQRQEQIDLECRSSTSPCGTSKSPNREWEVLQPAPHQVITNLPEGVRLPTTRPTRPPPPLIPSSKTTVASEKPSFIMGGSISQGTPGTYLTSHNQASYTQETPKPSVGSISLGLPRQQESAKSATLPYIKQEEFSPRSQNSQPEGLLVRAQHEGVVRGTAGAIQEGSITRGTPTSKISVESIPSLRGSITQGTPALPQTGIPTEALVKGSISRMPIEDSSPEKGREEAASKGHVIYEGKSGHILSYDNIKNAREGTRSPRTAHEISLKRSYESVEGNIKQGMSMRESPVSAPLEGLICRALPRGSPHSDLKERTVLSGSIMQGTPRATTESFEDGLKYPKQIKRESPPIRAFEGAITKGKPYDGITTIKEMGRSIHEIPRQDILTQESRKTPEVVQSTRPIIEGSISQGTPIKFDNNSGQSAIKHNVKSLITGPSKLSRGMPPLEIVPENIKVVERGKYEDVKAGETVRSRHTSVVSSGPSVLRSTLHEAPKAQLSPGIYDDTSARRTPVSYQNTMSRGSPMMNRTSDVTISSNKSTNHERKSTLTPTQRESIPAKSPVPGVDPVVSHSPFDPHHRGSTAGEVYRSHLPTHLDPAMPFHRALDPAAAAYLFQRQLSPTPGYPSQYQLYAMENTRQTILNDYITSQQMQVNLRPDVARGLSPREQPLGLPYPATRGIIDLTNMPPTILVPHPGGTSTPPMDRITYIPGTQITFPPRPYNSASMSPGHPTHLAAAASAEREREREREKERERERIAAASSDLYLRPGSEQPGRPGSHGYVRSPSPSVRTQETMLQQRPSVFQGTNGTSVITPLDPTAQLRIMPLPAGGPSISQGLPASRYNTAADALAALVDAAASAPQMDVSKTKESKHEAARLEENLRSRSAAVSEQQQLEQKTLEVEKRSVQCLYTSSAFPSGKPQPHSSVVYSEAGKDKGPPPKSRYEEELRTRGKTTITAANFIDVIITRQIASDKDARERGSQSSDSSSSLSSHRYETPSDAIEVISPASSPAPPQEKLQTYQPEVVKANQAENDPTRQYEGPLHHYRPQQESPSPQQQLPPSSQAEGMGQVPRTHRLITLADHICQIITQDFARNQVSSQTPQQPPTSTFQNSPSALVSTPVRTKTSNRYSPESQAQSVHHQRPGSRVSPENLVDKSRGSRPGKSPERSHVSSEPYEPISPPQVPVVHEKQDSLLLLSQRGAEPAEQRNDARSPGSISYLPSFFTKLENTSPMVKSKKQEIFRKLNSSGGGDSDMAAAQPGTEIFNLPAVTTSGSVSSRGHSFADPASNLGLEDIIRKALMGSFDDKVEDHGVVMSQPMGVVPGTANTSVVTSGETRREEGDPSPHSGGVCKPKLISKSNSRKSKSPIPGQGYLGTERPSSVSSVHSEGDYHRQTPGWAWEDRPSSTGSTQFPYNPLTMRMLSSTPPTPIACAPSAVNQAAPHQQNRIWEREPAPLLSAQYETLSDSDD
Sequence of UniProt Q16656 (Q16656 whole entry, looked up): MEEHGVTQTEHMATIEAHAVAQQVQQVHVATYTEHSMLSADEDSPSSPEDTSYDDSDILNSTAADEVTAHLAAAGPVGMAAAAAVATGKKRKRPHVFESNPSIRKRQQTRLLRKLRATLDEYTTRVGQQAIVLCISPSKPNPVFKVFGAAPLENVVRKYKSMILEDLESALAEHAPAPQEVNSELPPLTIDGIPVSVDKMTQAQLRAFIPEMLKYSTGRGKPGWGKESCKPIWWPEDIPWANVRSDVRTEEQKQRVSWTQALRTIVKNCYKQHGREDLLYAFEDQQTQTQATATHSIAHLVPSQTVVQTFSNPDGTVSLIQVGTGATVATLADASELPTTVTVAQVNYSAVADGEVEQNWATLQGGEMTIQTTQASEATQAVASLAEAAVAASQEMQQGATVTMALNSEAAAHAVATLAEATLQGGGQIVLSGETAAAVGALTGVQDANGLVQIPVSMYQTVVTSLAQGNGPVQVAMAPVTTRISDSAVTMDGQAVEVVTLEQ

log2 fold change, inactive:
MOV10 (UniProt Q9HCE1) 0.14
NRDC isoform 2 (UniProt O43847) -0.005
MRPS27 isoform 2 (UniProt Q92552) -0.029
NMRAL1 (UniProt Q9HBL8) 0.135
NRF1 isoform 4 (UniProt Q16656) -0.041
NIPSNAP3B (UniProt Q9BS92) -0.03
NCOR1 (UniProt O75376) 0.067
P4HA2 (UniProt O15460) 0.021
NUP210 (UniProt Q8TEM1) -0.125
NPC1 (UniProt O15118) 0.023

From the supplement of paper PMC10849652
